Compound activity deposited in PubChem by National Center for Advancing Translational Sciences (NCATS).
MCF10A rereplic – inducers of DNA re-replication in MCF 10A breast cells | MCF 10A DNA re-replication, Hoechst nuclear intensity, 48 h | Potency, µM (doses to about 46.1 µM), for inactives: at the highest dose activity, positive = re-replication, most hits filed as activators | 350,000 tested, 2.9% active | AID 624296; further: % of control where 0% means no effect; nearly all actives have a fitted effect of over 50% in size
SW480 rereplic – inducers of DNA re-replication in SW480 colon cancer cells. SW480 DNA re-replication, Hoechst DNA content imaging, 48 h. Potency, µM (highest dose often 46.1 µM), for the others: at the highest dose re-replication activation, most hits filed as activators. 340,000 tested, 1.8% active; further: % of control where 0% means no effect; nearly all actives have a fitted effect of over 55% in size
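Image-based DNA-content assay: after two days of treatment, nuclei were labelled with the DNA dye Hoechst and imaged, and hits were compounds raising the count of nuclei showing high fluorescence intensity.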
KB-3-1 tox – KB-3-1 parental cell cytotoxicity; AID 1347075; 400,000 tested, 1.4% active; KB-3-1 viability, CellTiter-Glo ATP luminescence, 72 h; Potency, µM (highest dose often 46.1 µM), usual class: cytotoxic; further: on the % scale 0 is the no-effect control and ±100 the full control effect; nearly all actives have a fitted effect of over 60% in size
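Cells are dispensed, compounds pinned in, plates held at 37 °C for 72 h, then CellTiter-Glo is added and luminescence read after 10 minutes. Cell line: parental KB-3-1 in phenol-red-free DMEM, 10% FBS.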
ELG1 repair inh – blocks ELG1-dependent DNA repair in HEK293T cells; HEK293T ELG1-luciferase reporter, luminescence, 16 h; DNA damage induced by 5-fluorouridine; Potency, µM (titrated, usually from 46.1 µM), without a hit: at the top dose activity change, negative = inhibition, usual class: inhibitors; 330,000 tested, 2.3% active; further: on the % scale 0 is the no-effect control and ±100 the full control effect; nearly all actives have a fitted effect of over 55% in size
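Step one: seed 2,000 cells per well. Step two: pin-transfer compound or DMSO alongside 5-fluorouridine. Step three: incubate 16 hr, 37 °C, 5% CO2. Step four: add ONE-Glo, wait 30 min, read luminescence.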
KB-V1 MDR tox – kills drug-selected multidrug resistant KB-V1 cells. AID 1347076. KB-V1 MDR cells viability, CellTiter-Glo, 72 h. 400,000 tested, 3.4% active. Potency, µM (series often up to 46.1 µM), usual class: cytotoxic; further: on the % scale 0 is the no-effect control and ±100 the full control effect; nearly all actives have a fitted effect of over 60% in size
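KB-V1, DMEM (no phenol red) + 10% FBS; cpd pin-transferred, titration series; 72 h, 37 degrees C; CellTiter-Glo, luminescence. Data normalized, curve-fit.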
* = called active by the depositor; ! = not confirmed by another sample. Rows were chosen to be rich in hits. Some 8.2% of all compounds tested hit in one or more screens of this group. The call rests on the fitted dose curve; in most records, active means well fitted curve in the direction sought with a large enough effect; inconclusive means small, poorly fitted or top-dose-only effect, or another doubt; inactive means no such curve, though single readings can be large; an effect the other way counts as inactive or inconclusive. Potency means the concentration at half of the fitted maximal effect.

`O=P(O)(O)C(O)(Cn1ccnc1)P(=O)(O)O` gave MCF10A rereplic 1% and SW480 rereplic 0%.
Cn1cccc1/C=N/NC(=O)Cc1cccc2ccccc12 was read as MCF10A rereplic 1%, SW480 rereplic 8%, KB-3-1 tox inactive, ELG1 repair inh 13µM* and KB-V1 MDR tox inactive.
Cn1c(=O)c2c(nc(NCCCN3CCOCC3)n2Cc2cccc(Cl)c2)n(C)c1=O was read as MCF10A rereplic 3%, SW480 rereplic -3%, KB-3-1 tox inactive, ELG1 repair inh -1% and KB-V1 MDR tox inactive.
Cn1nnnc1Sc1ncnc2scc(-c3ccc(-c4ccccc4)cc3)c12 was read as MCF10A rereplic 8.2µM*, SW480 rereplic inconclusive, KB-3-1 tox 15µM*, ELG1 repair inh inconclusive and KB-V1 MDR tox inconclusive.
`CCc1nnc(NC(=O)CN2CCN(Cc3ccc(C)cc3)CC2)s1` gave MCF10A rereplic 0.92µM*, SW480 rereplic inconclusive, KB-3-1 tox inactive, ELG1 repair inh 1% and KB-V1 MDR tox inactive.
COc1cc(NC(=O)CCC(=O)N2CCN(S(=O)(=O)c3ccc(C)cc3)CC2)cc(OC)c1 was read as MCF10A rereplic 10%, SW480 rereplic 10%, KB-3-1 tox inactive and KB-V1 MDR tox 18µM*.
CC(=O)N1c2ccc(C)cc2Sc2c1ccc1ccccc21 was read as MCF10A rereplic 21µM*, SW480 rereplic inconclusive, KB-3-1 tox inactive and KB-V1 MDR tox inactive.
`Cc1ccc(C(=O)C2CCN(C(=O)c3ccc(C)cc3)CC2)cc1` gave MCF10A rereplic inconclusive, SW480 rereplic -3%, KB-3-1 tox inactive, ELG1 repair inh inconclusive and KB-V1 MDR tox inactive.
CCOc1ccc(-n2c(SC)nc3c(c2=O)SCC3)cc1 was read as MCF10A rereplic 0%, SW480 rereplic -12%, KB-3-1 tox inactive, ELG1 repair inh 0% and KB-V1 MDR tox inactive.
`O=C(c1cn(-c2ccccc2)nc1-c1cccs1)N1CCN(c2ccccc2)CC1` gave MCF10A rereplic 6.5µM*, SW480 rereplic 2.9µM*, KB-3-1 tox 8.2µM*, ELG1 repair inh 6% and KB-V1 MDR tox inconclusive.
Screening COc1ccc([C@H]2C[C@H](O)[C@@H](n3cc(C4CC4)nn3)CN2CC2CCCCC2)cc1 returned KB-3-1 tox inactive and KB-V1 MDR tox inconclusive.
`CCOC(=O)C1C(=O)C=C(c2ccc(C)cc2)CC1c1ccc([N+](=O)[O-])cc1` (centres undefined) gave MCF10A rereplic -1%, SW480 rereplic -21%, KB-3-1 tox inactive, ELG1 repair inh inconclusive and KB-V1 MDR tox 7.3µM*.
For CO[C@H](C(=O)[C@@H](O)[C@@H](C)O)C1Cc2cc3cc(O[C@H]4C[C@@H](O[C@H]5C[C@@H](O)[C@H](O)[C@@H](C)O5)[C@@H](O)[C@@H](C)O4)c(C)c(O)c3c(O)c2C(=O)[C@H]1O[C@H]1C[C@@H](O[C@H]2C[C@@H](O[C@H]3C[C@](C)(O)[C@H](O)[C@@H](C)O3)[C@H](O)[C@@H](C)O2)[C@H](O)[C@@H](C)O1 (some centres undefined) the results were MCF10A rereplic -7% and SW480 rereplic inconclusive.
CC1CCC(C(C)C)C(OC(=O)C[n+]2cccc(C(N)=O)c2)C1 (centres undefined) was read as MCF10A rereplic inconclusive, SW480 rereplic -5%, KB-3-1 tox inconclusive, ELG1 repair inh 8% and KB-V1 MDR tox inactive.
O=C(CNC(=O)c1ccc(F)cc1)N/N=C/c1cc(Br)ccc1OC(=O)/C=C/c1ccco1 was read as MCF10A rereplic inconclusive, SW480 rereplic inconclusive, KB-3-1 tox inconclusive, ELG1 repair inh inconclusive and KB-V1 MDR tox inactive.
`CC(C)(C)n1nc(-c2ccc(F)cc2)c2c(N)ncnc21` gave MCF10A rereplic 6%, SW480 rereplic 6%, KB-3-1 tox inactive, ELG1 repair inh 21% and KB-V1 MDR tox inactive.
For CCOc1ccccc1N1CCN(C(=O)c2cc3c(C)cc(C)cc3[nH]2)CC1 the results were MCF10A rereplic inconclusive, SW480 rereplic 21µM*, KB-3-1 tox 18µM*, ELG1 repair inh -2% and KB-V1 MDR tox 23µM*.
Screening Cn1cc(C(=O)N/N=C/C(Br)=C/c2ccccc2)ccc1=O returned MCF10A rereplic 26µM*, SW480 rereplic inconclusive, KB-3-1 tox inconclusive, ELG1 repair inh -12% and KB-V1 MDR tox inactive.
Screening O=C1c2ccccc2S(=O)(=O)c2cc(N3CCC4(CC3)OCCO4)ccc21 returned MCF10A rereplic inconclusive, SW480 rereplic 1%, KB-3-1 tox inactive and KB-V1 MDR tox 7.3µM*.
For Cc1cc(C(=O)Cn2ncc(Cl)c(Cl)c2=O)c(C)n1CC(F)(F)F the results were MCF10A rereplic 2.6µM*, SW480 rereplic 5.8µM*, KB-3-1 tox inconclusive, ELG1 repair inh inconclusive and KB-V1 MDR tox inconclusive.
For O=C(NCCS(=O)(=O)N1CCN(c2ccccc2F)CC1)c1ccc(Cl)cc1 the results were MCF10A rereplic 13%, SW480 rereplic -3%, KB-3-1 tox inactive, ELG1 repair inh -10% and KB-V1 MDR tox inconclusive.
`CS(=O)(=O)c1ccc(C(=O)OCC(=O)N2CCCC2)cc1[N+](=O)[O-]` gave KB-3-1 tox inactive and KB-V1 MDR tox inactive.
Screening Cc1c(C(=O)O)sc2nc(/C=C/c3cccc(F)c3)[nH]c(=O)c12 returned MCF10A rereplic 18µM*, SW480 rereplic -2%, KB-3-1 tox inactive, ELG1 repair inh 10% and KB-V1 MDR tox inactive.
Screening CC(=NNC(=S)N1CCN(C2CCCCCC2)CC1)c1ccccn1 returned MCF10A rereplic 16µM*, SW480 rereplic inconclusive, KB-3-1 tox inconclusive and KB-V1 MDR tox inconclusive.
For CSc1nc2ncc3c(n2n1)CC1c2ccccc2CCN1C3=O (centres undefined) the results were MCF10A rereplic 0%, SW480 rereplic 17%, KB-3-1 tox inactive, ELG1 repair inh -11% and KB-V1 MDR tox inactive.
Screening CCc1ccc(NCc2cc3cc4c(cc3n(CC(=O)Nc3ccc(C)cc3)c2=O)OCO4)cc1 returned KB-3-1 tox inactive and KB-V1 MDR tox inactive.
Cc1ccc(Oc2coc3cc(OCC(=O)NC4CCCCC4)ccc3c2=O)cc1 was read as KB-3-1 tox inactive and KB-V1 MDR tox inactive.
Cc1ccc(C)[n+](CC(=O)c2ccc(-c3ccccc3)cc2)c1 was read as MCF10A rereplic inconclusive, SW480 rereplic 2%, KB-3-1 tox inactive, ELG1 repair inh 7.3µM* and KB-V1 MDR tox inactive.
`Cc1ccc(S(=O)(=O)N2CCN(Cc3cc(=O)n4ccccc4n3)CC2)c(C)c1` gave MCF10A rereplic 2%, SW480 rereplic -9%, KB-3-1 tox inactive, ELG1 repair inh 7.3µM* and KB-V1 MDR tox inactive.
O=C(c1ccc(-c2ccc([N+](=O)[O-])cc2)o1)N1CCCCCCC1 was read as MCF10A rereplic 12µM*, SW480 rereplic 9%, KB-3-1 tox inconclusive, ELG1 repair inh inconclusive and KB-V1 MDR tox inactive.
